Source: PubChem
CHO-K1 Ca antag: counter-screen for M1 antagonists: effect in parental CHO-K1 cells. ATP-induced calcium, Fluo-8 fluorescence. inhibition, % at 3 µM. hit rate 0.6% among 360,000;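 active = inhibition above a per-plate cutoff, the plate's mean sample inhibition plus 3 SD, cut at about 24% in these data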;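 also: 0% = DMSO plus EC80 ATP and 100% = DMSO alone without ATP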
CHRM1 agonist: human M1 muscarinic receptor agonism; activation, % at 3 µM; hit rate 0.33% among 360,000; AID 588814; CHO-K1 hM1, Fluo-8 calcium fluorescence, agonist mode; 0% DMSO, 100% acetylcholine EC100; P11229;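 active = activation above the run's mean compound activation plus 3 SD, cut at about 16% in these data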;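 also: peak over basal fluorescence ratio within a 140 s kinetic read after compound addition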
Target sequence (P11229 whole entry, looked up): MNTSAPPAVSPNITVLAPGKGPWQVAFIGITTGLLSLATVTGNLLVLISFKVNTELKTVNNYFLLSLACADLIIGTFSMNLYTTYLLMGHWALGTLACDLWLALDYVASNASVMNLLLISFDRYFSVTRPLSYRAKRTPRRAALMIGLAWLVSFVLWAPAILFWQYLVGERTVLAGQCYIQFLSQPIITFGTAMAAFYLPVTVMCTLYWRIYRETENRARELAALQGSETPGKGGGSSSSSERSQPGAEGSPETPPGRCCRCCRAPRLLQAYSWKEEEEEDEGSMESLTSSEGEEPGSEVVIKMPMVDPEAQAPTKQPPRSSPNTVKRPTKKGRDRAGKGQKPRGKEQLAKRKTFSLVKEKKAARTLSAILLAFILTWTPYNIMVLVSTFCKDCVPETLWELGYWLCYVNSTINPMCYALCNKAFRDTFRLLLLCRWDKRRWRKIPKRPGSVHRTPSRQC
CHO-K1 Ca ag: counter-screen for M1 agonists: effect in parental CHO-K1 cells; Fluo-8 calcium fluorescence; scaled to maximal ATP response, vehicle zero; activation, % at 3 µM; hit rate 0.48% among 360,000; in the data active = activation above about 15%;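 also: untransfected CHO-K1 host cells lacking M1 receptor as counterscreen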
CHO-K1 Ca PAM: nonselective activator or artifact in parental CHO-K1 calcium assay; ATP EC20, Fluo-8 calcium fluorescence; 0% at ATP EC20, 100% at ATP max; hit rate 0.02% among 360,000; activation, % at 3 µM;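 active = activation above the run cutoff, the mean activation of all test compounds plus 3 SD, cut at about 40% in these data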;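 also: peak over basal fluorescence ratio in a 140 s read after ATP addition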
M1 antag: antagonists of human M1 muscarinic receptor | inhibition, % at 3 µM | hit rate 1.3% among 360,000 | CHO-K1 hM1, Fluo-8 calcium fluorescence, ACh EC80 antagonist;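 active = percent inhibition above its own plate's cutoff, namely the mean of that plate's compound wells plus 3 SD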;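 also: peak over basal fluorescence ratio during 140 s after agonist addition; 0% = ACh EC80 plus DMSO and 100% = DMSO alone without agonist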
CHRM1 PAM: human CHRM1 positive allosteric modulation; hit rate 0.088% among 360,000; CHO-K1 hM1, Fluo-8 calcium fluorescence, ACh EC20; 0% = ACh EC20, 100% = maximal ACh; AID 588819; activation, % at 3 µM; P11229; in the data active = activation above about 19%, passing the limit was not always enough
* marks the source's active call; other numbers are inactive results. Hits are enriched below; roughly 2.3% of the tested compounds scored in any of these assays.

SMILES	CHO-K1 Ca antag	CHRM1 agonist	CHO-K1 Ca ag	CHO-K1 Ca PAM	M1 antag	CHRM1 PAM
COc1ccccc1C(=O)Nc1ccc(N2CCCCC2)cc1	-22	-5	1	19	-8	4
COCCN(C(=O)Cc1cccs1)C(C(=O)NCc1ccc(OC)cc1)c1ccc(C)cc1 (stereo not drawn)	-14	-1	8	6	-20	0
CCOC(=O)C1=NN(C(=O)c2ccc(C)cc2)C(O)(c2ccc(Cl)cc2)C1 (stereo not drawn)	-5	22*	13	-2	3	-5
OC(CN1CCOCC1)Cn1cnc2ccccc21 (stereo not drawn)	-9	-2	1	8	-11	7
C/C(=N\NC(=S)NC(C)C)c1ccc(Cl)s1	7	-10	0	-3	81*	-24
COc1ccc(O)c(CN2CCN(C/C=C/c3ccccc3)CC2)c1	-22	-8	3	19	0	-8
O=C(c1ccc(OC2CCN(Cc3ccc(F)cc3)CC2)cc1)N1CCCC1	-9	-6	2	6	1	-5
Cc1ccc(NS(=O)(=O)c2cccc(C(=O)NCC(c3ccco3)N3CCCC3)c2)cc1 (stereo not drawn)	-1	-3	2	-14	-9	10
COc1ccccc1N(C)S(=O)(=O)c1ccc(C(=O)NCC(c2ccco2)N2CCCCC2)cc1 (stereo not drawn)	-3	-7	2	-1	6	-4
Cc1nonc1OCCNCCNc1ccccc1[N+](=O)[O-]	27*	-1	0	-12	13	-9
C#CC[N+](C)(C)CCCCCCCCCCCC	-7	-14	24*	29	56*	-26
C[C@@]12C(=O)Nc3cc(Cl)ccc3C(=O)N1[C@H]1c3cc(Cl)ccc3OC[C@@H]1[C@@H]2c1ccccc1	-11	-5	0	9	-4	-1
c1ccc(C[n+]2ccc3ccccc3c2)cc1	17	-7	0	-14	25	-12
CC(C)=CCc1cc(-c2oc3cc(O)cc(O)c3c(=O)c2O)ccc1O	0	-13	1	-9	5	2
COc1ccc(C2=NS(=O)(=O)N(C)C(C(=O)NCc3ccccc3)=C2)cc1OC	-10	3	4	23	-12	1
c1ccc(SCCc2ccncc2)cc1	6	-9	1	4	101*	-29
Cc1cccc(CSC(=N)N)c1	-1	-8	0	15	4	4
CCN(CC)CCCNC(=O)CNC(=O)c1nn(-c2ccc(OC)cc2OC)c(=O)c2ccccc12	-17	-2	1	28	-15	8
CCOc1ccc(CN2CCCC(CO)(Cc3ccc(F)cc3)C2)cc1 (stereo not drawn)	-15	-8	2	21	40*	-22
Cc1cccc(S(=O)(=O)NC(=O)C2(C)CCN2C(=O)Cc2cc(F)ccc2F)c1 (stereo not drawn)	-7	-10	0	10	102*	13
C[C@H]1CN([C@@H](C)CO)C(=O)CCCn2cc(nn2)CO[C@@H]1CN(C)C(=O)Nc1ccccc1C(F)(F)F	-4	-2	0	1	-6	2
Cc1noc(/C=C/c2ccco2)c1S(=O)(=O)N1CCC(C(=O)N2c3ccccc3CC2C)CC1 (stereo not drawn)	26*	-2	0	-9	15	-2
CC(C)CCN1CCN(CC(c2ccccc2)c2ccccc2)CC1CCO (stereo not drawn)	-10	-13	0	16	35*	-33
O=C(Nc1ccc(Cl)cc1)N1CCC(c2nc(-c3ccccc3Cl)no2)CC1	10	0	6	6	20*	-17
c1ccc(CC2CCN(Cc3ccccn3)CC2)cc1	-14	-7	-1	5	8	-6
SMILES	CHO-K1 Ca antag	CHRM1 agonist	CHO-K1 Ca ag	CHO-K1 Ca PAM	M1 antag	CHRM1 PAM
CC(C)(C)OC(=O)CN1C(=O)C(Sc2n[nH]c(-c3ccccc3)n2)CCc2ccccc21 (stereo not drawn)	-22	-1	0	-2	-8	7
COCc1cc(C)nc(SCC(=O)Nc2cccc3cccnc23)c1C#N	25*	-1	0	-15	4	-3
COc1ccc(-c2sc(Nc3ccccc3)n[n+]2-c2ccc(F)cc2)cc1Br	-7	-5	0	-1	-7	5
CC(Nc1nc(-c2cccnc2)nc2ccccc12)c1ccc(F)cc1 (stereo not drawn)	-7	-10	2	-2	21*	-17
CC(C)Oc1ccc(CNC(=O)CC(c2ccccc2)c2cc(Cl)ccc2O)cc1 (stereo not drawn)	-11	-6	1	9	7	0
COc1ccc(S(=O)(=O)N2CCC(C(=O)NC(c3nc4ccccc4[nH]3)C(C)C)CC2)cc1 (stereo not drawn)	23	-5	1	-4	4	-2
O=C(COC(=O)c1cc(-c2cccs2)nn1-c1ccccc1)Nc1ccc(Cl)c([N+](=O)[O-])c1	2	-4	1	-7	1	-7
Cn1nc(C(F)(F)F)c(C(=O)Nc2ccc(F)cc2F)c1Sc1cccc(Cl)c1	-1	-8	0	2	11	-16
CCOc1ccc(NS(=O)(=O)c2ccc(C(=O)NCc3ccncc3)cc2)cc1	-10	12	7	28	-8	14
O=C(Nc1nnc(-c2ccccc2Cl)o1)c1ccco1	-1	-4	0	5	0	3
CC(C)c1nc(=S)n(-c2ccccc2)[nH]1	28*	0	0	-7	0	3
CC1CCc2nc3ccc(S(=O)(=O)N4CCC(C(=O)NC(C)c5ccccc5)CC4)cc3c(C(=O)O)c2C1 (stereo not drawn)	-4	-2	1	9	-3	3
CSCC[C@H](NC(=O)[C@H](Cc1ccccc1)n1c(=O)[nH]c2ccccc2c1=O)C(=O)N1CCC(C(=O)O)CC1	9	-2	0	0	-5	4
Cc1ccc(-n2c(C(C)C)nc3oc4ccccc4c(=O)c3c2=O)cc1	-6	-1	2	10	-11	4
CC1CCN(C(C)C(=O)Nc2ccc(S(=O)(=O)N3CCCC3)cc2)CC1 (stereo not drawn)	1	-9	0	-16	101*	-30
Cc1onc(-c2ccccc2)c1C(O)c1ccc(F)cc1 (stereo not drawn)	33*	-6	7	-11	42*	-23
CCOC(=O)C1=CCN(S(=O)(=O)c2ccccc2Br)C1c1cccc(F)c1 (stereo not drawn)	6	-10	3	14	3	-8
O=[N+]([O-])c1cccc(/C(=N/N=C/c2ccccc2Br)C23CN4CN(CN(C4)C2)C3)c1	-16	-4	0	16	43*	-10
COc1ccc(CNc2nc(SCC(=O)NCc3ccco3)nc3ccccc23)cc1	-3	-8	16*	15	-9	-3
CCOC(=O)N1CCC(NCCNC(=O)c2ccc(F)cc2)CC1	-21	63*	0	17	68*	-33
CC(=O)c1c(C)[nH]c(C(=O)Nc2cccc(C#N)c2)c1C	-10	2	8	-6	5	-3
